Assays:
[1] = target: Tumor necrosis factor receptor superfamily member 10B (Homo sapiens) (UniProt O14763); experiment: viability loss of caspase-8 NB7 cells with TRAIL – with/without TRAIL, luminescence panel, confirmation (AID 651596); conditions: NB7 neuroblastoma + caspase-8, TRAIL sensitization, NB7 Caspase-8, with TRAIL, mean of runs, at 10 µM, stronger effect = higher value
[2] = as above; conditions: NB7 neuroblastoma + caspase-8, without TRAIL, NB7 Caspase-8, without TRAIL, mean of runs, at 10 µM

Chain of Tumor necrosis factor receptor superfamily member 10B (Homo sapiens) (O14763 whole entry, looked up): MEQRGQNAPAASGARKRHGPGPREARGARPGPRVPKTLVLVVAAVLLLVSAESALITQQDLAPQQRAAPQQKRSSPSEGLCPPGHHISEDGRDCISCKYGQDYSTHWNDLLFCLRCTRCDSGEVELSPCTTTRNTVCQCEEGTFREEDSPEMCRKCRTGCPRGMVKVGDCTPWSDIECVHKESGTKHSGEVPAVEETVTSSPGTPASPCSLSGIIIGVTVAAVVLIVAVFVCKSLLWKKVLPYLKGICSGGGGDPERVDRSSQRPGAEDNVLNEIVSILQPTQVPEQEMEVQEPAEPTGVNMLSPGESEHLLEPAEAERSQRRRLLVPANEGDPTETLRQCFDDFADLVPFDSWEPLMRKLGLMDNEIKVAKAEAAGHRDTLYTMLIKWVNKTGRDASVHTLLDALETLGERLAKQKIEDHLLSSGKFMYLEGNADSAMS

Row | Structure (SMILES) | activity [1] | activity [2]
1 | O=C(NC(=S)Nc1nc2ccccc2s1)c1ccco1 | 77.7% | 64.4%
2 | CCCCCCCN(C(=O)CCl)c1ccccc1C | 99.6% | 98.1%
3 | Fc1ccc(-c2nc3n(n2)Cc2ccccc2-3)cc1 | 54% | 55.6%
4 | CCOC(=O)c1sc2nc3c(SCC(=O)O)cc(C(=O)c4ccccc4O)cn3c(=O)c2c1C | 49.1% | 42.5%
5 | Cc1ccc(C(=O)N/N=C\c2ccccc2[N+](=O)[O-])cn1 | 47.5% | 43.6%
6 | CCCCC[C@@H](C)N1C[C@H](COCc2ccccc2)Oc2cc(N3CC[C@H](N(C)C)C3)ccc2S1(=O)=O | 12% | 45.6%
7 | O=C(Nc1ccc(N2CCN(C(=O)c3ccccc3)CC2)cc1)c1cc2ccccc2o1 | 70.8% | 50.3%
8 | CC(=O)c1c(C)[nH]c(C(=O)Nc2ccc(C)cn2)c1C | 75.9% | 77.6%
9 | COc1ccc(/C=N\n2nnc3ccccc32)cc1 | 53.3% | 42.7%
10 | COc1ccc(Cn2c(SCc3ccccc3C)nc3cc(OC)c(OC)cc3c2=N)cc1 | 72.7% | 90.9%
11 | COc1ccc(-c2ccc3sc4ccccc4c(=O)c3c2)cn1 | 63.2% | 61.5%
12 | Cc1ccc2nc(-c3ccc(NC(=O)COC(=O)c4ccc(Br)o4)cc3)sc2c1 | 62% | 67.4%

Reference: PubChem BioAssay
